High-throughput results (PubChem BioAssay)
Most compounds without a hit are left out; they make up all but 11% or so of the library.
hNpr1 antagonist: Natriuretic polypeptide receptor (hNpr1) antagonism - Primary qHTS. Atrial natriuretic peptide receptor 1 (Homo sapiens), P16066. HEK293 hNpr1 GloSensor cGMP, ANP-stimulated luminescence. Potency, µM (titrated, usually from 46.3 µM), inactives show at the top dose activity change, negative = inhibition, most hits filed as inhibitors. hit rate 1.6% among 76,000. AID 1347048, 2019; calls by dose curve; note: nearly all actives have a fitted effect of over 60% in size
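HEK293 cells stably expressing human Npr1 and cGMP GloSensor pGS-40F, loaded 2 h with 2% GloSensor reagent, given compound 30 min at room temperature. Luminescence read before and 20 min after 0.1 nM hNppA.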
HEK cytotox: Cytotoxic Profiling in HEK 293 Cell Line of Diverse Libraries Using Quantitative High-Throughput Screening. HEK 293 viability, ATP luminescence (CellTiter-Glo), 48-72 h. Potency, µM (highest dose often 115 µM), inactives show at the top dose activity change, negative = cytotoxicity, usual class: inhibitors. hit rate 6.6% among 94,000. AID 1345083, 2018; note: nearly all actives have a fitted effect of over 60% in size
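HEK 293 cells seeded at 250 cells/well were exposed to compound for 48 or 72 hr at 37 degree Celsius. Viability taken as ATP content by CellTiter-Glo luminescence.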
NIH3T3 tox: Cytotoxic Profiling in NIH 3T3 Cell Line of Diverse Libraries Using Quantitative High-Throughput Screening; NIH 3T3 viability, CellTiter-Glo ATP luminescence, 48-72 h; Potency, µM (top dose mostly 96.7 µM), for inactives: at the top dose activity change, negative = cytotoxicity, hits mostly inhibitors; hit rate 4.3% among 94,000; note: nearly all actives have a fitted effect of over 55% in size
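Mouse fibroblast NIH 3T3 cells, 400 per well, received compound via pintool and were incubated for 48 or 72 hr prior to CellTiter-Glo ATP luminescence measurement.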
FLuc inh: Firefly luciferase inhibition profiling of diverse chemical library using quantitative high-throughput screening. Luciferin 4-monooxygenase (Photinus pyralis), P08659. purified P. pyralis luciferase, luminescence, biochemical. Potency, µM (doses to about 115 µM), usual class: inhibitors. hit rate 2.5% among 76,000; note: nearly all actives have a fitted effect of over 65% in size
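Purified 10nM P. pyralis luciferase with 10uM D-luciferin and 10uM ATP in 50mM Tris acetate pH 7.5, 10mM Mg acetate, 0.01% Tween-20, 0.05% BSA. qHTS titration; luminescence read by CCD imager.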
Numbers without * were called inactive; i = inactive; ? = inconclusive; . = no result given; ! = not active in a repeat; [ ] = another dose, or the depositor's remark. Unless noted, calls come from the whole dose curve; as a rule, active = well fitted curve in the direction sought with a large enough effect; inconclusive = small, poorly fitted or top-dose-only effect, or another doubt; inactive = no such curve, though single readings can be large; an effect the other way counts as inactive or inconclusive. % is set by controls: 0 for no effect and ±100 for the full control effect; potency is the fitted concentration of half-maximal effect.

SMILES	hNpr1 antagonist	HEK cytotox	NIH3T3 tox	FLuc inh
CCCCCNC(=O)C1CCCN1Cc1cccc(-c2ccc(C)c(Cl)c2)c1 (stereo not drawn)	.	45µM*	?	.
Cc1cnc(C2CCN(C(=O)C3CCCC3)C2)n1Cc1ccccc1 (stereo not drawn)	-20%	-21%	-11%	i
CC(C)=CCn1c(-c2ccc(F)cc2)cn2cc(C(=O)N(C)CC(C)O)nc2c1=O (stereo not drawn)	6%	?	-2%	i
CC(C)(O)CCc1cccc(C(=O)NCc2ccc3c(c2)OCCCO3)c1	?	?	?	i
O=C(NC1CCOCC1)C1CCN(c2nccc(Nc3ccccc3F)n2)CC1	.	i	-24%	.
CCN1c2cc(C(=O)Nc3ccc(-n4ccnc4)cc3)ccc2C(=O)N2CCCCCC21 (stereo not drawn)	-3%	?	11µM*	i
Cc1ncsc1CN1CCC(N2CC3(CCCCC3)C2c2ccccc2)CC1 (stereo not drawn)	.	45µM*	?	.
O=C(NCCCc1ccccc1)C1CCN(Cc2ccccc2-c2ccccc2F)CC1	.	22µM*	?	.
O=C(CCc1ccccc1)N1CCCc2ncc(C(=O)N3CCCC[C@@H]3Cc3ccccc3)cc21	0%	?	-27%	i
O=C(C1CCCCC1)N1CCC(C2CCN(Cc3cccc(F)c3F)CC2)C1 (stereo not drawn)	8%	79µM*	?	i
c1cncc(Cc2noc(C3CN(Cc4ccsc4)C3)n2)c1	-6%	?	25µM*	i
COc1ccc(CN2CCC(N3CC4CCCN4C3=O)CC2)cc1 (stereo not drawn)	2%[70.6 µM]	0%[172 µM]	-3%[138 µM]	i
O=C(NCc1cccc(C(F)(F)F)c1)c1ccc2nnc(-c3cc(C(F)(F)F)cc(C(F)(F)F)c3)n2c1	.	14µM*	20µM*	.
O=C(NC1CCCN(c2cc(-c3ccc(F)cc3)[nH]n2)C1)c1ccc2nc[nH]c2c1 (stereo not drawn)	-23%	?	?	16µM*
COc1ccccc1-c1ccc(C(=O)N2CCC(NC(=O)Cc3cccc(Cl)c3)CC2)cc1	.	16µM*!	16µM*	.
Cc1cc(NC(=O)CN2C(=O)NC(c3ccc(Cl)cc3)C3=C2COC3=O)ccc1Br (stereo not drawn)	-25%	?	25µM*	i
COc1ccc(OCc2nnc(C(=O)N3CCC[C@@H]3c3nc4ccccc4[nH]3)n2-c2ccccc2)cc1	4%	-11%	11µM*	i
O=C(Nc1cccc2ccccc12)O[C@@H]1CO[C@H]2[C@@H]1OC[C@@H]2NC(=S)Nc1cccc2ccccc12	-3%	?	?	i
O=C1NC(=NC2CCCCC2)C2(CCCN(CC3CC3)C2)N1c1cc(F)cc(F)c1 (stereo not drawn)	.	10µM*	32µM*	.
O=C(N[C@H]1CCN2C(=O)c3cc(-c4ccccc4)ccc3NC(=O)[C@H]12)c1cccc(F)c1	-18%[70.6 µM]	89µM*	?	?
COc1ccc(CN2C[C@@H](CO)[C@H](c3nc(C)no3)C2)cc1C	-1%	-5%	-15%	i
O=C(c1ccnc(-c2ccncc2)c1)N1CCCC1	-6%	1%	-3%	i
COc1cccc(C(=O)NC2CCN(c3nccc(Nc4ccccc4OC)n3)CC2)c1	.	40µM*	?	.
c1ccc2c(N3CCN(Cc4cc5n(n4)CCNC5)CC3)nsc2c1	4%	40µM*	?	i
C[S+](=O)([O-])c1ccc(-c2ncc3c(n2)OCCN(Cc2ccc(F)cc2F)C3=O)cc1	-10%	?	-17%	i
SMILES	hNpr1 antagonist	HEK cytotox	NIH3T3 tox	FLuc inh
N#Cc1cccc(C(=O)N2CCC(Cc3nc(C4CC4)n[nH]3)C2)c1 (stereo not drawn)	.	-15%	-10%	.
CC1=C[C@@H](CN2CCN(c3ncccn3)CC2)[C@H](C(C)C)C[C@H]1Cc1nnc(-c2cncn2C)o1	-18%	35µM*	?	i
COc1cc(-c2nccc3c(=O)cc(N4CCOCC4)oc23)ccn1	5%[70.6 µM]	-15%[172 µM]	?	i
COc1ccc(-c2noc([C@@H]3Cc4nc[nH]c4CN3Cc3ccc(CO)o3)n2)cc1	-5%[70.6 µM]	-24%[172 µM]	-25%[138 µM]	40µM*
CN1CCNc2nc(COc3ccc(Oc4ccccc4)cc3)n(Cc3ccccc3)c2C1=O	-2%	?	-21%	i
CC(=O)N1CCN(C(=O)c2ccc3nnc(-c4ccc(OC(F)(F)F)cc4)n3c2)CC1	.	1%	-22%	.
